# Laboratory results reported in PubChem BioAssay (NCI).
# About 83,000 compounds went through this panel and 20% of them were active in at least one assay; those are over-represented in the sample as a whole.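 A percent growth of 40 corresponds to 60% growth inhibition; 0 means no net growth; -100 means all cells died. Active threshold: below 10.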 Calls of active or inactive are those of the source.
# Test system: MDA-MB-468 breast
# Assay: NCI-60 one-dose screen, 48 h (100 = growth as untreated, 0 = no growth, -100 = all killed)
# Conditions: 10 µM unless noted
row,SMILES,growth
1,CCC(C)(C)c1ccc(Nc2ccc(Nc3ccc(C(C)(C)CC)cc3)cc2)cc1,101% (inactive)
2,CCCCC1=c2c([nH]c3ccc(OC)cc23)=NC2C=CC=NC12 (stereo not given),-23.5% (active)
3,NS(=O)(=O)c1ccc(CCN2C(=O)C=CC2=O)cc1,103% (inactive)
4,O=CCCCOCc1ccccc1,112% (inactive)
5,CCOC(=O)CC(=O)OC,102% (inactive)
6,CCCCCCCCCC[N+](C)(C)C,-31.3% (active)
7,COC(=O)CCCCCCN=Cc1c(O)c(O)c(C(C)C)c2cc(C)c(-c3c(C)cc4c(C(C)C)c(O)c(O)c(C=NCCCCCCC(=O)OC)c4c3O)c(O)c12,47.1% (inactive)
8,Cc1c(CN)cc(-c2ccc(Cl)cc2)n1-c1ccccc1,18.7% (inactive)
9,Cc1nc2sc(C(=O)Nc3cccc(Cl)c3C)c(N)c2cc1C(C)O (stereo not given),25.4% (inactive)
10,CCNCCCn1c2c(c3ccc(F)cc3c1=O)C(=O)c1cc(OC)cnc1-2,-75.7% (active)
